# Experimental data from PubChem BioAssay AID2235 (The Scripps Research Institute Molecular Screening Center, 2010).
# Hit rate of the full screen: of about 320,000 compounds, about 2,800 (0.88%) were called active.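 The calls were made as follows: active = inhibition above the mean inhibition of all tested compounds plus 3 SD, computed separately for each screening campaign (cut at about 15% in these data); inactive = the rest.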 Only a selection was taken, and actives are over-represented in it overall.
# Target: Serine/threonine-protein phosphatase PP1-alpha catalytic subunit (Homo sapiens) (UniProt P62136)
# Sequence (P62136 whole entry, looked up): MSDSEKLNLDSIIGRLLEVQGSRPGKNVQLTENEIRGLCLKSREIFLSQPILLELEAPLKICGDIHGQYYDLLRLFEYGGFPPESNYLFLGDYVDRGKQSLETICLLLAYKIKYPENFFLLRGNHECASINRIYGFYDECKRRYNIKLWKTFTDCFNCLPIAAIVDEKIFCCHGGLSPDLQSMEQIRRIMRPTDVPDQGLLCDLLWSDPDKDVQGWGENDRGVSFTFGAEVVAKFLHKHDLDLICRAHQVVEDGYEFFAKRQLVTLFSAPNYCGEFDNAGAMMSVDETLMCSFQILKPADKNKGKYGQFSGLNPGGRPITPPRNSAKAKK
# Assay: inhibition of human PP1 catalytic subunit – biochemical, fluorescence, OMFP substrate, single point, counter-screen for PP5 inhibitor project, primary screen (AID 2235)
# Conditions: purified PP1alpha, at 6.7 µM, stronger effect = higher value
row,Compound,inhibition
1,Cc1cc(Nc2ccccc2)n(CCC#N)n1,-2.37% (inactive)
2,Cc1cc(C)c(C(N)=O)c(Cl)n1,-1.75% (inactive)
3,O=C(N=C1SC2CS(=O)(=O)CC2N1c1cc(Cl)ccc1Cl)C1CC1 (stereo not drawn),18.9% (active)
4,O=C(CCN1C(=O)[C@@H]2Cc3ccccc3CN2C1=O)NCCc1ccccc1,-2.43% (inactive)
5,COCCCNC(=O)C1CC(=O)N(CCc2ccccc2)C1 (stereo not drawn),0.11% (inactive)
6,O=C(Nc1ccc(C(=O)O)cc1)/C(=C/c1ccc([N+](=O)[O-])cc1)NC(=O)c1ccccc1,-0.04% (inactive)
7,COc1cc(C(C)=O)ccc1OC(C)C(=O)Nc1ccc(S(=O)(=O)N2CCCC2)cc1 (stereo not drawn),-2.63% (inactive)
8,Cc1ccc(N2C(=O)C3N=NN(CC(=O)N4N=C(c5cccc6ccccc56)CC4c4ccccc4)C3C2=O)cc1 (stereo not drawn),29.8% (active)
9,Cc1ccc(NC(=S)NC(NC(=O)Cc2cccc3ccccc23)C(Cl)(Cl)Cl)cc1 (stereo not drawn),16.6% (active)
10,CCC(C)N(C(=O)COC(=O)c1nc(Cl)ccc1Cl)C1CCS(=O)(=O)C1 (stereo not drawn),-0.12% (inactive)
11,O=C(NCc1ccc2c(c1)OCO2)C12CC3CC(CC(C3)C1)C2,-3.56% (inactive)
12,CCCCCN(C(=O)NC(=O)Nc1cccc(C)c1C)S(C)(=O)=O,4.61% (inactive)
13,CN(C(=O)CN(CCO)CC(=O)N(C)C(C)(C)Cc1ccccc1)C(C)(C)Cc1ccccc1,21.1% (active)
14,Oc1c(C(c2ccccn2)N2CCOCC2)ccc2cccnc12 (stereo not drawn),78.5% (active)
15,Cc1nc(/N=C(\N)NC(=O)NC2CCCCC2)nc2ccccc12,18.6% (active)
16,C[N+](C)(C)CCOP(=O)([O-])OC[C@H](O)CO,-5.96% (inactive)
17,COc1cc(C2C(C(=O)c3ccc(C)o3)=C(O)C(=O)N2CCc2ccccc2)ccc1O (stereo not drawn),32.7% (active)
18,Cc1ccc(N2NC(=O)/C(=C/C=C/c3ccco3)C2=O)cc1C,1.04% (inactive)
19,CCOc1cc(/C=C2/N=C(c3ccc(C(C)(C)C)cc3)OC2=O)cc(Cl)c1OS(C)(=O)=O,16% (active)
20,O=C(Nc1ccccc1N1CCN(C(=O)c2ccccc2)CC1)c1ccco1,0.05% (inactive)

row,Compound,inhibition
1,O=C(/C=C/c1ccc(F)cc1)NCCNC(=O)/C=C/c1ccc(F)cc1,-0.56% (inactive)
2,CC(C(=O)Nc1ccc(S(=O)(=O)N2CCCC2)cc1)N(C)Cc1ccc(F)cc1 (stereo not drawn),-3.95% (inactive)
3,CC(=O)Nc1ccc(SC[C@H](Cc2ccccc2)N2CC[C@@H](C)CCC2=O)cc1,2.41% (inactive)
4,COc1ccc(OC)c(NC(=O)CN(Cc2ccc(Cl)cc2)S(C)(=O)=O)c1,0.99% (inactive)
5,OCCNc1nc(Nc2ccc(Cl)c(Cl)c2)nc2ccccc12,23.4% (active)
6,CCOc1cccc(-c2nn3c(-c4ccccn4)nnc3s2)c1,16.3% (active)
7,O=C(CC1N=C2c3ccccc3N=C(SCc3ccccc3Cl)N2C1=O)NCc1ccco1 (stereo not drawn),1.15% (inactive)
8,COc1ccc(/C=N/NC(=O)CNC(=O)c2ccc(S(=O)(=O)N3CCCC3)cc2)c(OC)c1,0.14% (inactive)
9,[2H]C(CCOS(N)(=O)=O)c1ccccc1 (stereo not drawn),-3.22% (inactive)
10,Cc1ccc(N=C2NC(=O)/C(=C/C=C/c3ccco3)S2)cc1C,16.1% (active)
11,CCCOc1ccc(C2c3c(oc4cc(C)c(C)cc4c3=O)C(=O)N2CCCN2CCOCC2)cc1 (stereo not drawn),3.82% (inactive)
12,O=C(C1=C(O)C(=O)N(Cc2ccccc2)C1c1cccnc1)c1ccco1 (stereo not drawn),0.59% (inactive)
13,CC(C)NC(=O)NC(=O)COC(=O)c1ccc(NC(=O)CC#N)cc1,-2.32% (inactive)
14,CN1C(=O)/C(=C/c2ccco2)SC1=Nc1cccc(C(=O)O)c1,-2.67% (inactive)
15,COc1ccc(NS(=O)(=O)c2cc(NC(=O)C3CCCCC3)ccc2N2CCOCC2)cc1,0.37% (inactive)
16,CN(C)/C=C(/C(=O)c1ccc(Cl)cc1)S(=O)(=O)c1ccccc1,0.05% (inactive)
17,CCN(CCCNC(=O)c1ccc2c(c1)NC(=O)CN2C)c1cccc(C)c1,-0.43% (inactive)
18,Cc1cc(Nc2ccc(Br)cc2F)n2ncnc2n1,-2.4% (inactive)
19,C=C(Br)Cn1c(CCCC)nc2ccccc21,-2.53% (inactive)
20,CON(C)S(=O)(=O)c1ccc2c(c1)NC(=O)C1CCCN21 (stereo not drawn),5.21% (inactive)

row,Compound,inhibition
1,Cc1ccccc1/[N+]([O-])=C/c1ccncc1,-3.82% (inactive)
2,O=C(CCCN1C(=O)/C(=C/c2ccccc2)SC1=S)Nc1ccc(O)cc1,1.67% (inactive)
3,CC(C)(C)c1ccccc1NC(=O)CN1C(=O)NC2(CCCC2)C1=O,-2.93% (inactive)
4,CCCCOc1ccc(-c2nnc(-c3ccco3)o2)cc1,3.14% (inactive)
5,Cc1ccc(NC(=S)Nc2ncccc2C)c(C)c1,-1.13% (inactive)
6,CC(=O)Nc1cccc(C(=O)OCC(=O)Nc2nnc(-c3ccccc3)o2)c1,0.85% (inactive)
7,c1ccc(-c2nccc(-c3ccc(-n4cnc5ccccc54)cc3)n2)nc1,44.6% (active)
8,COc1ccc(NS(=O)(=O)c2ccc(C)c(C(=O)NCC(c3cccs3)N3CCOCC3)c2)cc1 (stereo not drawn),-0.23% (inactive)
9,C=CCOc1ccc(/C=C2\SC(=S)N(CCC(=O)O)C2=O)cc1,6.24% (inactive)
10,COc1ccc(/C=N/NC(=O)c2cc(-c3cccc(C)c3)nc3ccccc23)cc1O,-0.69% (inactive)
11,CSc1ccc(/C=N/NC(=O)c2cccc(Cl)c2)cc1,-0.88% (inactive)
12,CCN(CCNC(=O)C1=C(C)C(=O)OC12CCC(C)CC2)c1ccccc1 (stereo not drawn),-1.92% (inactive)
13,O=C(Nc1nnc(-c2ccco2)o1)c1ccc(S(=O)(=O)N2CCOCC2)cc1,1.14% (inactive)
14,CCCCN(C)CCCNC(=O)c1cc(-c2cccs2)nc2ccccc12,1.01% (inactive)
15,Cc1ccc(CNC(=O)CCN2C(=O)[C@@H]3Cc4ccccc4CN3C2=O)cc1,3.38% (inactive)
16,Cc1noc(/C=C/c2ccco2)c1S(=O)(=O)N1CCC(C(=O)Nc2ccc(Cl)cn2)CC1,0.73% (inactive)
17,O=S(=O)(c1ccc(F)cc1)n1ccc(-c2cnc(-c3ccccc3)s2)n1,5.23% (inactive)
18,COC(=O)Nc1ccc(S(=O)(=O)Nc2cc(OC)nc(OC)n2)cc1,0.14% (inactive)
